Reference: the supplement of paper PMC9897528

System: Scedosporium aurantiacum CBS 136046
Experiment: growth inhibition relative to DMSO control (OD600); higher = more antifungal activity, active = 80 or more; extreme values may be limits of the assay
Details: 5 µM; 72 h; 37 °C
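Also: conidia screened in RPMI 1640 medium under 5% CO2, growth read by spectrophotometer, medium with 0.5% DMSO serving as the untreated reference.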

Growth inhibition, inactive:
NC1C2CC3CC(C2)CC1C3 (stereo unspecified) 23.6%
CCC(CC)[C@H](NC(C)=O)[C@@H]1[C@H](O)[C@@H](C(=O)O)C[C@H]1NC(=N)N 14.3%
COc1ccc(C(C)(C)C)cc1NC(=O)C(=O)c1ccc(OCCN2CCOCC2)c2ccccc12 9.3%
COc1ccc(OCc2ccc(COc3c(Cl)cccc3Cl)cc2)c(Cl)c1 21.7%
O=C(Nc1ccc(-c2ccccc2)cc1)C1=C(O)C(Cc2ccccc2)OC1=O (stereo unspecified) 45.3%
CN(C(=O)C1(c2ccc(Cl)cc2)CCC1)c1ccccc1 13.9%
CC#C[C@]1(O)CC[C@H]2[C@@H]3CCC4=CC(=O)CCC4=C3[C@@H](c3ccc(N(C)C)cc3)C[C@@]21C 11.4%
COc1ccc(C)cc1NC(=O)c1ccc(S(=O)(=O)N2CCCCC2)cc1 32.4%
O=C(NC1CCCc2c1[nH]c1ccc(Cl)cc21)c1ccccn1 (stereo unspecified) 15.1%
CCCCCOc1ccc(/C=C2\Oc3c(ccc(O)c3O)C2=O)c(O)c1 1.85%
O=c1cc(Nc2ccc3ccccc3c2)[nH]c(=O)[nH]1 0.738%
